From PubChem BioAssay AID1159580 (chemical genetic matrix, 2015)
Several values for one entry are separate records, joined by “and”; a condition that tells them apart may be missing. Equal values may be shown once. About 2,000 (36%) of roughly 5,500 compounds were called active. Not shown: some 18% with an inconclusive outcome. Rule as the data show it: active = normalized growth mostly below about 0.91 (no sharp cut-off); inconclusive = no clear call, values can overlap the other calls; inactive = mostly above about 0.92. This is one part of the list.

Test: chemical genetic growth profiling, strain panel (AID 1159580);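 also: tested at 20 µM; growth read once vehicle control cultures reached saturation at 30 °C; 1 = growth at the plate median or of vehicle wells; lower values mean less growth of the strain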
Settings: growth OD

Measured: normalized growth

Cn1c(=O)c2[nH]cnc2n(C)c1=O
inactive: S. cerevisiae deletion strains, locus YJR066W, strain TOR1, active compounds read low 0.959 | S. cerevisiae deletion strains, locus YKL009W, strain mrt4, active compounds read low 0.98 | S. cerevisiae deletion strains, locus YKL068W, active compounds read low 0.992 | S. cerevisiae deletion strains, locus YKL085W, strain MDH1 (second series), active compounds read low 0.982 | S. cerevisiae deletion strains, locus YKL085W, strain MDH1, active compounds read low 0.982 | S. cerevisiae deletion strains, locus YKL160W, strain elf1, active compounds read low 1.04 | S. cerevisiae deletion strains, locus YKL190W, strain CNB1, active compounds read low 0.996 | S. cerevisiae deletion strains, locus YKR001C, strain vps1, active compounds read low 0.971 | S. cerevisiae deletion strains, locus YKR026C, strain gcn3, active compounds read low 1.01 | S. cerevisiae deletion strains, locus YKR091W, strain srl3, active compounds read low 1.02 | S. cerevisiae deletion strains, locus YLL001W, strain dnm1, active compounds read low 1.01 | S. cerevisiae deletion strains, locus YLL026W, active compounds read low 1.02 | S. cerevisiae deletion strains, locus YLL041C, strain sdh2, active compounds read low 1.01 | S. cerevisiae deletion strains, locus YLR027C, strain aat2, active compounds read low 1.02 | S. cerevisiae deletion strains, locus YLR039C, strain RIC1, active compounds read low 0.982 | S. cerevisiae deletion strains, locus YLR058C, strain SHM2, active compounds read low 0.988 | S. cerevisiae deletion strains, locus YLR102C, strain apc9, active compounds read low 0.977 | S. cerevisiae deletion strains, locus YLR113W, strain HOG1, active compounds read low 0.99 | S. cerevisiae deletion strains, locus YLR221C, strain rsa3, active compounds read low 1.02 | S. cerevisiae deletion strains, locus YLR258W, strain gsy2, active compounds read low 1.02 | S. cerevisiae deletion strains, locus YLR262C, strain YPT6 (second series), active compounds read low 1 | S. cerevisiae deletion strains, locus YLR262C, strain YPT6, active compounds read low 0.993 | S. cerevisiae deletion strains, locus YLR268W, strain sec22, active compounds read low 0.941 | S. cerevisiae deletion strains, locus YLR320W, strain mms22, active compounds read low 1.01 | S. cerevisiae deletion strains, locus YLR330W, strain CHS5, active compounds read low 0.992 | S. cerevisiae deletion strains, locus YLR342W, strain FKS1 (second series), active compounds read low 0.99 | S. cerevisiae deletion strains, locus YLR342W, strain FKS1, active compounds read low 1.02 | S. cerevisiae deletion strains, locus YLR357W, strain rsc2, active compounds read low 1.01 | S. cerevisiae deletion strains, locus YLR370C, strain arc18, active compounds read low 1.03 | S. cerevisiae deletion strains, locus YLR371W, strain rom2, active compounds read low 0.968 | S. cerevisiae deletion strains, locus YLR384C, strain iki3, active compounds read low 1.01 | S. cerevisiae deletion strains, locus YLR418C, strain cdc73, active compounds read low 0.971 | S. cerevisiae deletion strains, locus YML016C, strain PPZ1, active compounds read low 0.989 | S. cerevisiae deletion strains, locus YML032C, strain rad52, active compounds read low 0.971 | S. cerevisiae deletion strains, locus YML120C, strain ndi1, active compounds read low 1.02 | S. cerevisiae deletion strains, locus YML124C, strain tub3, active compounds read low 0.969 | S. cerevisiae deletion strains, locus YMR058W, strain fet3, active compounds read low 1.02 | S. cerevisiae deletion strains, locus YMR078C, strain ctf18, active compounds read low 0.975 | S. cerevisiae deletion strains, locus YMR125W, strain sto1, active compounds read low 1.01 | S. cerevisiae deletion strains, locus YMR129W, active compounds read low 1.01 | S. cerevisiae deletion strains, locus YMR205C, strain PFK2, active compounds read low 1.04 | S. cerevisiae deletion strains, locus YMR223W, strain ubp8, active compounds read low 0.984 | S. cerevisiae deletion strains, locus YMR231W, strain pep5, active compounds read low 1.02 | S. cerevisiae deletion strains, locus YMR263W, strain SAP30, active compounds read low 0.996 | S. cerevisiae deletion strains, locus YMR307W, strain GAS1, active compounds read low 0.992 | S. cerevisiae deletion strains, locus YNL067W, strain RPL9B, active compounds read low 0.993 | S. cerevisiae deletion strains, locus YNL071W, strain lat1, active compounds read low 1.03 | S. cerevisiae deletion strains, locus YNL128W, strain TEP1, active compounds read low 0.985 | S. cerevisiae deletion strains, locus YNL153C, strain GIM3, active compounds read low 0.988 | S. cerevisiae deletion strains, locus YNL175C, strain NOP13, active compounds read low 0.995 | S. cerevisiae deletion strains, locus YNL183C, strain NPR1, active compounds read low 0.955 | S. cerevisiae deletion strains, locus YNL197C, strain WHI3, active compounds read low 1 | S. cerevisiae deletion strains, locus YNL209W, strain ssb2, active compounds read low 1.02 | S. cerevisiae deletion strains, locus YNL224C, strain SQS1, active compounds read low 0.99 | S. cerevisiae deletion strains, locus YNL233W, strain BNI4, active compounds read low 0.993 | S. cerevisiae deletion strains, locus YNL248C, strain rpa49, active compounds read low 1.05 | S. cerevisiae deletion strains, locus YNL250W, strain rad50, active compounds read low 0.979 | S. cerevisiae deletion strains, locus YNL271C, strain bni1, active compounds read low 0.967 | S. cerevisiae deletion strains, locus YNL298W, strain CLA4, active compounds read low 0.965 | S. cerevisiae deletion strains, locus YNL307C, strain MCK1, active compounds read low 0.971 | S. cerevisiae deletion strains, locus YNL322C, strain KRE1 (second series), active compounds read low 1.01 | S. cerevisiae deletion strains, locus YNR049C, strain mso1, active compounds read low 1.02 | S. cerevisiae deletion strains, locus YNR052C, strain pop2, active compounds read low 0.971 | S. cerevisiae deletion strains, locus YOL006C, strain TOP1, active compounds read low 1.01 | S. cerevisiae deletion strains, locus YOL012C, strain htz1 0.812 | S. cerevisiae deletion strains, locus YOL147C, strain pex11, active compounds read low 0.973 | S. cerevisiae deletion strains, locus YOR001W, strain rrp6, active compounds read low 0.994 | S. cerevisiae deletion strains, locus YOR061W, strain CKA2, active compounds read low 0.988 | S. cerevisiae deletion strains, locus YOR069W, strain VPS5, active compounds read low 0.982 | S. cerevisiae deletion strains, locus YOR070C, strain gyp1, active compounds read low 1.04 | S. cerevisiae deletion strains, locus YOR080W, strain dia2, active compounds read low 1 | S. cerevisiae deletion strains, locus YOR083W, strain WHI5 (second series), active compounds read low 1.01 | S. cerevisiae deletion strains, locus YOR083W, strain WHI5, active compounds read low 1.03 | S. cerevisiae deletion strains, locus YOR106W, strain vam3, active compounds read low 1.05 | S. cerevisiae deletion strains, locus YOR136W, strain idh2, active compounds read low 0.986 | S. cerevisiae deletion strains, locus YOR144C, strain elg1, active compounds read low 0.981 | S. cerevisiae deletion strains, locus YOR184W, strain ser1, active compounds read low 0.97 | S. cerevisiae deletion strains, locus YOR231W, strain MKK1, active compounds read low 0.979 | S. cerevisiae deletion strains, locus YOR265W, strain rbl2, active compounds read low 1.01 | S. cerevisiae deletion strains, locus YOR270C, strain vph1, active compounds read low 1.05 | S. cerevisiae deletion strains, locus YOR290C, strain snf2, active compounds read low 1.05 | S. cerevisiae deletion strains, locus YOR316C, strain cot1, active compounds read low 0.969 | S. cerevisiae deletion strains, locus YPL051W, strain arl3, active compounds read low 1.04 | S. cerevisiae deletion strains, locus YPL078C, strain atp4, active compounds read low 1.04 | S. cerevisiae deletion strains, locus YPL106C, strain sse1, active compounds read low 1.05 | S. cerevisiae deletion strains, locus YPL240C, strain hsp82, active compounds read low 1.02 | S. cerevisiae deletion strains, locus YPL241C, strain CIN2, active compounds read low 0.992 and 1 | S. cerevisiae deletion strains, locus YPL256C, strain CLN2, active compounds read low 0.97 | S. cerevisiae deletion strains, locus YPR119W, strain clb2, active compounds read low 0.986 | S. cerevisiae deletion strains, locus YPR141C, strain kar3, active compounds read low 0.961 | S. cerevisiae deletion strains, locus YPR163C, strain tif3, active compounds read low 0.965 | S. cerevisiae deletion strains, locus YPR167C, strain met16, active compounds read low 0.977 | S. cerevisiae deletion strains, strain wtn01, active compounds read low 0.953 | S. cerevisiae strains, strain wild type, active compounds read low 1
